The source of these data is PubChem BioAssay (EPA / NIEHS).

Assay [1] in a line: NVS_GPCR_bNPY_NonSelective: NovaScreen (NVS) G Protein-Coupled Receptor Assay for bovine Neuropeptide Y (NPY) Receptor, Non-selective Binding (AID 2283245). A digest of the protocol:
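Displacement of radioligand from bovine hippocampal membrane receptors, read by filtration and scintillation counting after 1 hour. Concentration-response to a top of 50 uM followed a 25 uM duplicate primary screen. Loss of signal versus DMSO.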

For assay [2], the system named is guinea pig Muscarinic, Peripheral (Mperiperal) Receptor, Non-selective Binding, gene 100379235. In words: NVS_GPCR_gMPeripheral_NonSelective: NovaScreen (NVS) G Protein-Coupled Receptor Assay for guinea pig Muscarinic, Peripheral (Mperiperal) Receptor, Non-selective Binding (AID 2283250). The procedure:
NVS_GPCR_gMPeripheral_NonSelective is a biochemical, single-readout assay that uses extracted gene-proteins from Guinea pig bladder membranes in a tissue-based cell-free assay. Measurements were taken 1 hour after chemical dosing in a 48-well plate.NVS_GPCR_gMPeripheral_NonSelective is one of one assay component(s) measured or calculated from the NVS_GPCR_gMPeripheral_NonSelective assay. It is designed to make measurements of radioligand binding, a form of binding reporter, as detected with scintillation counting signals by Filter-based radiodetection technology.Data from the assay component NVS_GPCR_gMPeripheral_NonSelective was analyzed into 1 assay endpoint. This assay endpoint, NVS_GPCR_gMPeripheral_NonSelective, was analyzed in the positive analysis fitting direction relative to DMSO as the negative control and baseline of activity. Using a type of binding reporter, loss-of-signal activity can be used to understand changes in the binding as they relate to the gene Chrm3. Furthermore, this assay endpoint can be referred to as a primary readout, because the performed assay has only produced 1 assay endpoint. To generalize the intended target to other relatable targets, this assay endpoint is annotated to the gpcr intended target family, where the subfamily is rhodopsin-like receptor. […]

In assay [3] the target is human Serotonin, 5-Hydroxytryptamine Receptor 2A (5HT2A), HTR2A (gene 3356) (UniProt P28223). The assay is described as follows: NVS_GPCR_h5HT2A: NovaScreen (NVS) G Protein-Coupled Receptor Assay for human Serotonin, 5-Hydroxytryptamine Receptor 2A (5HT2A) (AID 2283249). An outline of the steps: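 Radioligand displacement on human cortex tissue extract, counted by filtration and scintillation 1.5 h post-dosing. Initial single-concentration screen at 25 uM in duplicate, concentration series in follow-up; DMSO as baseline.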

For assay [4], the target named is human Serotonin, 5-Hydroxytryptamine Receptor 6 (5HT6), HTR6 (gene 3362) (UniProt P50406). In words: NVS_GPCR_h5HT6: NovaScreen (NVS) G Protein-Coupled Receptor Assay for human Serotonin, 5-Hydroxytryptamine Receptor 6 (5HT6) (AID 2283253). A digest of the protocol: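 Filter scintillation counting of radioligand displacement from HEK293-expressed 5HT6, 1 hour post-dose, with loss of signal relative to DMSO. Single 25 uM duplicates first, with concentration series for confirmation.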

Assay [5] addresses Beta-2 adrenergic receptor (Homo sapiens) (UniProt P07550). The assay is described as follows: NVS_GPCR_hAdrb2: NovaScreen (NVS) G Protein-Coupled Receptor Assay for human Adrenergic, Beta 2 Receptor (Adrb2) (AID 2283261). The procedure: NVS_GPCR_hAdrb2 is a biochemical, single-readout assay that uses extracted gene-proteins from CHO in a cell-free assay. Measurements were taken 1 hour after chemical dosing in a 96-well plate.NVS_GPCR_hAdrb2 is one of one assay component(s) measured or calculated from the NVS_GPCR_hAdrb2 assay. It is designed to make measurements of radioligand binding, a form of binding reporter, as detected with scintillation counting signals by Filter-based radiodetection technology.Data from the assay component NVS_GPCR_hAdrb2 was analyzed into 1 assay endpoint. This assay endpoint, NVS_GPCR_hAdrb2, was analyzed in the positive analysis fitting direction relative to DMSO as the negative control and baseline of activity. […] Furthermore, this assay endpoint can be referred to as a primary readout, because the performed assay has only produced 1 assay endpoint. […]
Binding assays used specific radioligands (tritiated, iodinated) with non-radioactive competitive displacement ligands in agonist or antagonist protocols (as indicated) and various reference compounds and inhibitors to titrate specific binding to receptors and transporters. Most enzyme assays (CYPs, kinases, phosphatases, proteases, HDACs) used recombinant protein and specific substrates (fluorescence mostly, some colorimetric and radioactive) and inhibitors, followed by a biochemical separation of substrate and product. […]

The target in assay [6] is human Adrenergic, Beta 3 Receptor (Adrb3), ADRB3 (gene 155) (UniProt P13945). The assay is described as follows: NVS_GPCR_hAdrb3: NovaScreen (NVS) G Protein-Coupled Receptor Assay for human Adrenergic, Beta 3 Receptor (Adrb3) (AID 2283262). A digest of the protocol:
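A cell-free filter binding assay read by scintillation counting, with displacement of a specific radioligand measured after 1 hour. The receptor source was SK-N-MC extracts (cells pretreated with isoproterenol and 8-bromo-cAMP). Compounds were first tested at 25 uM in duplicate and then in concentration series.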

SMILES strings stand for the structures. Records with an inconclusive call do not appear. The source holds several records for some structures; these can differ, active in one and inactive in another. Active and inactive are the calls of the source. The calls were made as follows: active = hit-call score of the fitted dose curve at least 0.9, where 1 is the maximum; inconclusive = response in the unintended direction; inactive = score below 0.9.

Sequence of human Serotonin, 5-Hydroxytryptamine Receptor 6 (5HT6), HTR6 (gene 3362) (P50406 whole entry, looked up): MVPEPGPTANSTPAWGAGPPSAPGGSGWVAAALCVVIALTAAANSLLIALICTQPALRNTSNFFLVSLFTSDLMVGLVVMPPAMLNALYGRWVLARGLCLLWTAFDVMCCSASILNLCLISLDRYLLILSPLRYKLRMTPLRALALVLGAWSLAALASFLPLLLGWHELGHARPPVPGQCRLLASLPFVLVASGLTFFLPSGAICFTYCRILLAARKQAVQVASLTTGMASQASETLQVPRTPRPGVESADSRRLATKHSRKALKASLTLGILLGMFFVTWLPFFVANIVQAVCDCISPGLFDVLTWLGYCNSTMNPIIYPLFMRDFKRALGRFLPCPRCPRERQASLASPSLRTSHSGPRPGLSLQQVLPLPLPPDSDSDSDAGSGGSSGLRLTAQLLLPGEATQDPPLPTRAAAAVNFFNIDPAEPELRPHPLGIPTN
Sequence of Beta-2 adrenergic receptor (Homo sapiens) (P07550 whole entry, looked up): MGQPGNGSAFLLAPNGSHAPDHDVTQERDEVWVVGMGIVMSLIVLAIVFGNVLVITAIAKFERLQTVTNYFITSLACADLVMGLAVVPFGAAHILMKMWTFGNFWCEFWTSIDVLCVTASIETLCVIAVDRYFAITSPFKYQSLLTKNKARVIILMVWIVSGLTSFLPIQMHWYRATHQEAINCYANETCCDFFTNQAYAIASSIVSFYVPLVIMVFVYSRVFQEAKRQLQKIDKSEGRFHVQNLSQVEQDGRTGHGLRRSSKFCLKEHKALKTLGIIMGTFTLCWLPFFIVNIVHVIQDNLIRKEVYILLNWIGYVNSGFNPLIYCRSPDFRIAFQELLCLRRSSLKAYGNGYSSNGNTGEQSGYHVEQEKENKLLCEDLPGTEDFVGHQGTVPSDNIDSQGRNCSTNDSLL
Sequence of human Serotonin, 5-Hydroxytryptamine Receptor 2A (5HT2A), HTR2A (gene 3356) (P28223 whole entry, looked up): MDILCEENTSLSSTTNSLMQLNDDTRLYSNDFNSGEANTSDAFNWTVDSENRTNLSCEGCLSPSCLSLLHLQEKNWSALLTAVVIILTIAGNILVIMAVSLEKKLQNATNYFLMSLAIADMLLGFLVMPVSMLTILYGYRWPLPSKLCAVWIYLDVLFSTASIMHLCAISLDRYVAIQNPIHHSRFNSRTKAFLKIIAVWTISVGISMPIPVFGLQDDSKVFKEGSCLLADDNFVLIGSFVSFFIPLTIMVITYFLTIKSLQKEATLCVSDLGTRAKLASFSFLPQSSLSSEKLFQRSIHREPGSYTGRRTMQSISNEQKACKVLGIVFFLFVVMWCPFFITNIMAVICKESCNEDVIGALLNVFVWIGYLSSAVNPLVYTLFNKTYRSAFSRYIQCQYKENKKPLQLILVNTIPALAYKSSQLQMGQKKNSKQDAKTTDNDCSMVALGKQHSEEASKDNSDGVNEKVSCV
Sequence of human Adrenergic, Beta 3 Receptor (Adrb3), ADRB3 (gene 155) (P13945 whole entry, looked up): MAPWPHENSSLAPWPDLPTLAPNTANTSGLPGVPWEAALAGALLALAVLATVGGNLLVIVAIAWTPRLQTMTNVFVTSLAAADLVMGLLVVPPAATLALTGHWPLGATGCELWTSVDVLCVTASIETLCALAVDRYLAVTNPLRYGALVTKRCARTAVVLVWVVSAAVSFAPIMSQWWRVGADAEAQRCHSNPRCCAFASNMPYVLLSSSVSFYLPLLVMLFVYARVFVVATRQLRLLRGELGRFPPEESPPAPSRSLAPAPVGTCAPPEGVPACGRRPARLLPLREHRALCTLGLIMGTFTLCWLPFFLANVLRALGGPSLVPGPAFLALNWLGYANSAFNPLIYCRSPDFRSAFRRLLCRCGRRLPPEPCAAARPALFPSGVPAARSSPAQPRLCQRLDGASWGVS

Turning to `CCCCNC(=O)OCC#CI`, in assay [1], the concentration at half-maximal activity (AC50) is 4.96 µM (active) and the call was inactive. The call in assay [2] was inactive.

Consider `Fc1ccc(Oc2ccnc3cc(Cl)cc(Cl)c23)cc1`, for which, in assay [3], the result was inactive.

As to `CCNc1nc(Cl)nc(NCC)n1`, the outcome in assay [3] was inactive.

For `CO/C=C(/C(=O)OC)c1ccccc1Oc1cc(Oc2ccccc2C#N)ncn1`, the compound was called inactive in assay [2].

With `OC(c1ccc(Cl)cc1)(c1cncnc1)c1ccccc1Cl` (stereo unspecified), in assay [4], the AC50 is 8.03 µM (active). In addition, the call in assay [5] was inactive.

Regarding `CN(C)C(=S)SSC(=S)N(C)C`, the AC50 in assay [4] is 5.18 µM (active).

Consider `COc1ccc(C(c2ccc(OC)cc2)C(Cl)(Cl)Cl)cc1`, for which, in assay [5], the call was inactive.

As to `O=C(Nc1ccccc1)Nc1ccnc(Cl)c1`, the result in assay [6] was inactive.

One may read the AC50 as the concentration at which the activity in the assay is half-maximal.
